High-throughput results from PubChem.
GSTO1 counter – counter-screen for RBBP9 inhibitors: inhibitors of human GSTO1; inhibition, % at 5.96 µM; recombinant GSTO1, activity-based probe fluorescence polarization; actives 1.1% (n = 300,000); AID 1974;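 active = inhibition above the campaign mean inhibition plus 3 SD, cut at about 35% in these data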
Target sequence (P78417 whole entry, looked up): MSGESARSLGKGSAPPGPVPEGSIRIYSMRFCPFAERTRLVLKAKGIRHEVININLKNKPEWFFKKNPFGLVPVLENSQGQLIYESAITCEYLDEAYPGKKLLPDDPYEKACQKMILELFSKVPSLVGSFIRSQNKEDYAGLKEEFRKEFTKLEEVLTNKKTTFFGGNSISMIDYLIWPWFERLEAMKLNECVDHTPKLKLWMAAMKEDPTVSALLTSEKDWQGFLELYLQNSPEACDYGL
Fam108B inh – counter-screen for RBBP9 inhibitors: inhibitors of mouse Fam108B. actives 0.33% (n = 300,000). inhibition, % at 9.51 µM. recombinant Fam108B, FP-Rh probe fluorescence polarization;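 active = inhibition above the screen mean inhibition plus 3 SD, computed separately per campaign, cut at about 18% in these data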;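 also: inhibitors lower polarization as less probe binds the enzyme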
LYPLA2 inh – blocks human lysophospholipase 2, a PME1 counter-screen; O95372; recombinant LYPLA2, FP-Rh probe fluorescence polarization; inhibition, % at 5.9 µM; actives 0.38% (n = 320,000); AID 2177;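 active = inhibition above the screen-wide mean plus 3 SD, limit set per campaign, cut at about 26% in these data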
Target sequence (O95372 whole entry, looked up): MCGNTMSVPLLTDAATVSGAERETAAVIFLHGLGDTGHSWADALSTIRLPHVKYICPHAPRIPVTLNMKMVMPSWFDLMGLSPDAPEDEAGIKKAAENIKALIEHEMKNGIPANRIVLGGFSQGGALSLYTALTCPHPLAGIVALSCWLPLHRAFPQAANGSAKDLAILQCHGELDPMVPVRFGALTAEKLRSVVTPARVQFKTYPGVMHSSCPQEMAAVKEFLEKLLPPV
LYPLA1 inh – blocks human lysophospholipase 1, a PME1 counter-screen | O75608 | recombinant LYPLA1, FP-Rh probe fluorescence polarization | inhibition, % at 5.9 µM | actives 0.16% (n = 320,000) | AID 2174;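 active = inhibition above the mean of all tested compounds plus 3 SD, set per campaign, cut at about 14% in these data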;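 also: inhibitors block serine hydrolase probe labeling of LYPLA1 so polarization falls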
PME-1 inh – PME-1 (human) inhibition. actives 0.53% (n = 320,000). AID 2130. recombinant PME-1, FP-Rh probe fluorescence polarization. inhibition, % at 5.9 µM;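 active = inhibition above the campaign mean of all compounds plus 3 SD, cut at about 26% in these data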;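 also: competitive labeling of PME-1 active site by serine hydrolase directed probe; inhibitors block probe labeling so polarization falls and inhibition rises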
PAD4 inh – PAD4 (human) enzyme inhibition | recombinant PAD4, RCA probe fluorescence polarization | inhibition, % at 6.36 µM | actives 0.41% (n = 330,000);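 active = percent inhibition above a cutoff equal to the mean of all tested compounds plus 3 SD, cut at about 15% in these data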
PAD4 FP conf – PAD4 (human) inhibition, confirmed; shares compounds with PAD4 inh; recombinant PAD4, RCA probe fluorescence polarization; inhibition, % at 6.36 µM; actives 28% (n = 1,200);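 active = mean inhibition across replicates above the hit cutoff set by the earlier primary screen, cut at about 15% in these data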;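 also: inhibitors block active-site labeling by the probe so polarization falls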
Large screens that a line does not name were inactive (follow-up assays come after a bar, where shown). This is a sample that favours compounds with a hit; in the whole collection about 1.8% have one here.

Nc1ccc2c(c1)C(=O)c1ccccc1C2=O	none
CCc1nnc(N/N=C/c2ccc(O)c(OC)c2)n1N	PAD4 inh 38.4 | PAD4 FP conf inactive
CC(=O)c1ccc(NC(=O)CN2C(=O)NC(C)(C3CCCCC3)C2=O)cc1 (stereo unspecified)	none (no result: GSTO1 counter, Fam108B inh)
COC/C=C/C1=CC2=CC(=O)C(C)(OC(=O)c3cnc4ccccc4n3)C(=O)C2=CN1CC(C)C (stereo unspecified)	PAD4 inh 19.4 | PAD4 FP conf inactive
O=C(NC1(O)C(=O)c2ccccc2C1=O)c1c(Cl)cccc1Cl	GSTO1 counter 79.4, PAD4 inh 24.4 | PAD4 FP conf 36.9
O=C(O)CCC(=O)Nc1ccc(SSc2ccc(NC(=O)CCC(=O)O)cc2)cc1	PAD4 inh 55.5 | PAD4 FP conf 50.0
COc1ccc(C)cc1N(C(=O)c1ccccc1F)c1nc2ccccc2s1	PAD4 inh 28.6 | PAD4 FP conf 29.1
CCc1nnc(N/N=C\c2ccc(OC(C)=O)c(OC)c2)n1N	PAD4 inh 25.3 | PAD4 FP conf inactive
COc1ccc(N(C)S(=O)(=O)c2cccc(C(=O)OCC(=O)N3CC(C)CC(C)C3)c2)cc1 (stereo unspecified)	PAD4 inh 17.1 (no result: GSTO1 counter, Fam108B inh, LYPLA2 inh, LYPLA1 inh, PME-1 inh) | PAD4 FP conf inactive
COc1ccc(C=Nc2cccnc2N)cc1	PAD4 inh 33.5 | PAD4 FP conf inactive
C=CCn1c(N)c(C(=O)OCCC)c2nc3ccccc3nc21	none
Cc1ccnn1CCC(=O)N1CCCC(Nc2ccc(F)c(F)c2)C1 (stereo unspecified)	none
CCN(CC)CCNC(=O)c1ccc(N2CCCCC2)c(NS(=O)(=O)c2ccc(C)cc2)c1	none
O=C(COC(=O)c1ccc([N+](=O)[O-])s1)c1ccc[nH]1	PAD4 inh 25.2 (no result: GSTO1 counter, Fam108B inh, LYPLA2 inh, LYPLA1 inh, PME-1 inh) | PAD4 FP conf inactive
COc1ccc(S(=O)(=O)N(C)C[C@H]2Oc3ccc(NC(=O)Cc4cn(C)c5ccccc45)cc3C(=O)N([C@@H](C)CO)C[C@@H]2C)cc1	none (no result: GSTO1 counter, Fam108B inh, LYPLA2 inh, LYPLA1 inh, PME-1 inh)
COc1cc(/C=N/NC(=O)Nc2ccccc2)ccc1OC(C)=O	none
O=C(NNC(=O)c1ccccc1F)c1ccc(S(=O)(=O)N2CCCCC2)cc1	none (no result: GSTO1 counter, Fam108B inh, LYPLA2 inh, LYPLA1 inh, PME-1 inh)
CC1(C)CC(=O)C(C=Nc2ccc3c(c2)OCO3)=C(O)C1	none
Cc1ccc(S(=O)(=O)Nc2ccc3oc(=O)sc3c2)c(C)c1	PAD4 inh 21.9 | PAD4 FP conf inactive
Cc1ccc(C=Nc2cccnc2N)cc1	PAD4 inh 15.2 | PAD4 FP conf inactive
CC(=O)Nc1ccc(N(C(=O)c2ccco2)C(C(=O)NC2CCCC2)c2ccncc2)cc1 (stereo unspecified)	none
CCOC(=O)C1=C(COC(=O)c2ccc([N+](=O)[O-])s2)NC(=O)NC1C (stereo unspecified)	PAD4 inh 25.6 (no result: GSTO1 counter, Fam108B inh, LYPLA2 inh, LYPLA1 inh, PME-1 inh) | PAD4 FP conf 16.7
Cc1ccc2sc(NNC(=O)c3cc(-c4cccs4)nc4ccccc34)nc2c1C	none
O=C(NCC(=O)N(c1cccc(F)c1)C(C(=O)NC1CCCC1)c1ccncc1)c1cccs1 (stereo unspecified)	PAD4 inh 18.3 | PAD4 FP conf inactive
COc1ccc(CCNC(=O)CCCn2ncn3c(cc4occc43)c2=O)c(OC)c1	none
O=C(CCCCl)NC1=NN(c2ccccc2)C(=O)C1	none
Cc1ccc(C)c(N2CCN(C(=O)CCc3nc(-c4ccccc4Br)no3)CC2)c1	none (no result: GSTO1 counter, Fam108B inh, LYPLA2 inh, LYPLA1 inh, PME-1 inh)
O=C(Nc1c(Cl)ccc2nsnc12)c1ccc([N+](=O)[O-])o1	none
O=C(NC1(Cc2ccccc2)CCN(Cc2ccc(-c3ccccc3)cc2)C1=O)c1ccccc1 (stereo unspecified)	none (no result: GSTO1 counter, Fam108B inh)
CC(=O)NC1=NN(c2ccccc2)C(=O)C1	PAD4 inh 42.8 | PAD4 FP conf inactive
Oc1ccc(C=Nc2cccc3ncccc23)c(O)c1	PAD4 inh 15.6 | PAD4 FP conf inactive
COc1ccc(S(=O)(=O)Nc2ccccc2C)cc1	PAD4 inh 75.0 | PAD4 FP conf inactive
C=CCN1c2ccccc2[C@]23C[C@@H](C(=O)OC)N(C(=O)c4cc(C)oc4C)C2=NC(C(=O)OC)=C(C(=O)OC)[C@H]13	none
O=C1CC(Sc2cccs2)C(=O)N1c1ccccc1 (stereo unspecified)	PAD4 inh 24.4 | PAD4 FP conf inactive
O=C(O)c1cc(S(=O)(=O)Nc2ccc3oc(=O)sc3c2)ccc1O	GSTO1 counter 59.8, PAD4 inh 36.5 | PAD4 FP conf 18.7
Cc1cccc(CN2CCN(c3nc4nonc4nc3NC3CC3)CC2)c1	PAD4 inh 28.3 | PAD4 FP conf inactive
